Mtb bLac sens – beta-lactam sensitization of Mtb H37Rv; AID 434955; inhibition, % at 25 µM; 330,000 tested, 0.27% active; M. tuberculosis H37Rv growth with meropenem, percent inhibition; call rule not given here;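 note: growth measured after seven days incubation then overnight dye step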
UGM FP inh – blocks M. tuberculosis UGM enzyme. purified UGM, fluorescence polarization probe displacement. 320,000 tested, 0.06% active. P9WIQ1. inhibition, % at 10 µM; in the data active = inhibition above about 10%, passing the limit was not always enough
Rv3671c protease – inhibits the M. tuberculosis serine protease Rv3671c. inhibition, % at 5.96 µM. 320,000 tested, 0.048% active. P9WHR9. AID 2606; in the data active = inhibition above about 38%;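 note: extracellular domain of Rv3671c used as enzyme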
Target sequence (P9WHR9 whole entry, looked up, the tested form may be a part): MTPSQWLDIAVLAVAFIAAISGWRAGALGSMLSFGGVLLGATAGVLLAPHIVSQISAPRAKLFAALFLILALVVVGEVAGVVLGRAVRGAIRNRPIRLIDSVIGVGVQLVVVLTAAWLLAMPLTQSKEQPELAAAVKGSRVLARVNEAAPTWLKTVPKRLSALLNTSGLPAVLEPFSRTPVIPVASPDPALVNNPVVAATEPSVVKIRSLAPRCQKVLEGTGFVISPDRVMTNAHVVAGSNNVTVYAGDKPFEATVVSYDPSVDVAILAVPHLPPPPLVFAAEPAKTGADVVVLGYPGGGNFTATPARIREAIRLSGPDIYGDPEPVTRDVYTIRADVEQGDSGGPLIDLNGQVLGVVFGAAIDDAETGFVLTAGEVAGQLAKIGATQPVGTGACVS
FBA Mtb inh – inhibitors of M. tuberculosis fructose-bisphosphate aldolase; purified M. tuberculosis FBA, fluorescence read-out; 360,000 tested, 2.3% active; P9WQA3; inhibition, % at 1 µM; AID 588726
GDH-TPI counter-1 – counter-screen for M. tuberculosis FBA inhibitors: GDH-TPI coupled enzymes; GDH-TPI coupled enzyme counterscreen, NADH absorbance; inhibition, % at 4.8 µM; 360,000 tested, 1.2% active; in the data active = inhibition above about 30%
RecA intein inh – Mtb RecA intein splicing inhibition | 290,000 tested, 0.75% active | inhibition, % (concentration not given with the values) | P9WHJ3 | AID 2221 | cell-free RecA intein splicing, fluorescence; in the data active = inhibition above about 30%
Mtb FBA inh conf – confirmation of M. tuberculosis fructose-bisphosphate aldolase inhibitors. shares compounds with FBA Mtb inh. purified M. tuberculosis FBA, fluorescence read-out. inhibition, % at 1 µM. 5,600 tested, 78% active. AID 651616
GDH-TPI counter-2 – inhibits GDH-TPI coupling enzymes, flagging Mtb FBA hits; AID 652141; shares compounds with FBA Mtb inh; 5,600 tested, 81% active; inhibition, % at 1 µM; GDH-TPI coupled enzyme counterscreen, fluorescence; in the data active = inhibition above about 10%
Numbers stand for hits; . = inactive; / = no result given; + = active, no number. A selection: hits, their analogues and other compounds. The true share with any hit is near 4%. Cut-off read from the data, not from the text of the source, unless noted: active = inhibition above about 27%; inactive = the rest.

SMILES	Mtb bLac sens	UGM FP inh	Rv3671c protease	FBA Mtb inh	GDH-TPI counter-1	RecA intein inh	Mtb FBA inh conf	GDH-TPI counter-2
Cc1cc(OC(C(=O)O)c2ccccc2)c2c(C)c(Cc3ccccc3)c(=O)oc2c1 (configuration not stated)	.	.	.	46	.	.	.	.
Cc1cc(C(F)(F)F)c2c(C)nn(CCc3nn[nH]n3)c2n1	.	.	.	.	.	.	/	/
Cc1noc(C)c1COC(=O)CCOc1ccccc1	.	.	.	.	.	.	/	/
Cc1cccc2c1-c1sc(C(=O)Nc3nccs3)cc1CO2	.	.	.	42	.	.	.	.
Cc1cccc(C)c1C(O)c1ncc(-c2cccc3ccccc23)[nH]1 (configuration not stated)	/	/	/	56.5	.	/	.	.
CC1CCCCC1NC(=O)NC(=O)COC(=O)c1cncc(Br)c1 (configuration not stated)	.	/	.	.	.	/	/	/
C/C(=N\NC(=O)Cc1cccn1C)c1ccc([N+](=O)[O-])cc1	.	.	.	.	.	.	/	/
CCc1ccc(NC(=S)N(Cc2ccc(Cl)cc2)Cc2ccc(C(=O)O)cc2)cc1	.	.	.	.	.	.	/	/
O=c1oc2ccc3ccccc3c2cc1-c1nc2ccccc2o1	.	.	.	46	.	.	73	67
Cc1ccc(S(=O)(=O)c2cc3c(=O)n4ccccc4nc3n(CCc3ccccc3)c2=N)cc1	.	.	.	.	.	.	/	/
Cc1ccc(NS(=O)(=O)Cc2ccccc2)nc1	.	.	.	60.2	.	.	170.6	141.7
CC1CCN(C(=O)CSc2nnc(Cc3ccccc3)o2)CC1	.	.	.	.	.	.	/	/
CC(=O)Nc1cc(-c2cccc(C)c2)cn2c(-c3ccc(S(C)(=O)=O)cc3)cnc12	/	/	/	35.0	.	/	.	.
O=C(OCC(=O)N1CCN(c2ccccc2)CC1)c1cc(Br)ccc1Cl	.	.	.	.	.	/	/	/
CSc1nc(NCc2ccccc2)c2c3c(sc2n1)CN(C)CC3	.	.	.	72	.	.	140	84
CCCCn1c(N)c(C(=O)NCCN2CCOCC2)c2nc3ccccc3nc21	.	.	.	80	.	.	+	+
CCn1cc(C2C(C(=O)Nc3cc(C)ccn3)=C(C)NC3=C2C(=O)CC(C)(C)C3)c(C)n1 (configuration not stated)	.	.	.	52	.	.	104	85
O=C1CN(C(=O)c2ccc(F)cc2)c2ccccc2N1	.	.	.	.	.	.	/	/
CSc1nc(NCC(C)C)c2c3c(sc2n1)CN(C)CC3	.	.	.	49	.	.	59	57
O=C(NCc1cccnc1)c1ccc(-c2cc(Cl)ccc2Cl)o1	.	.	.	.	.	.	/	/
COc1ccc(-c2[nH]c(-c3cccc(OC)c3)nc2SCC(=O)NC2CCCC2)cc1	.	.	.	40	.	.	124	100
COc1cccc(-c2cnc3c(NC=O)cc(-c4ccccc4Oc4ccccc4)cn23)c1	/	/	/	.	.	/	/	/
O=C(CNc1cccc2ccccc12)c1ccc([N+](=O)[O-])cc1	.	.	.	28	.	.	56	36
O=C(c1ccco1)N1CCN(C(=S)Nc2ccccc2Cl)CC1	.	.	.	.	.	.	/	/
Nn1c(COc2ccccc2F)nnc1SCC(=O)NC1CCCC1	.	.	.	.	.	.	/	/
SMILES	Mtb bLac sens	UGM FP inh	Rv3671c protease	FBA Mtb inh	GDH-TPI counter-1	RecA intein inh	Mtb FBA inh conf	GDH-TPI counter-2
Cc1cccn2cc(-c3ccc(NC(=O)Cc4ccccc4)cc3)nc12	.	.	.	.	.	.	/	/
COc1ccc2c(CN3CCCCCCC3)cc(=O)oc2c1	/	/	/	81.6	/	/	.	.
Fc1ccc(-c2cc3nc(-c4ccccc4)cc(N4CCN(CCN5CCOCC5)CC4)n3n2)cc1	/	/	/	49	.	.	90	72
O=c1oc(C2(O)CCCCC2)cc2ccc(/C=C/c3ccc(F)cc3)cc12	.	.	.	31.6	.	/	34.4	24.0
COc1ccc(C)cc1NC(=O)c1ccc(NS(=O)(=O)c2cccc3cccnc23)cc1	.	.	.	.	.	.	/	/
Oc1[nH]c2ccccc2c1C1=NCCCC1	.	.	.	.	.	.	/	/
Cc1cc(N2CCN(C)CC2)nc2ccc(NC(=O)CCC(=O)NCCCOC(C)C)cc12	.	.	.	.	.	.	/	/
COCc1cc(=O)n2[nH]c(-c3cccs3)cc2n1	.	.	.	30.1	.	.	64.9	65.8
CC(=O)C12CCCCC1CC1[C@@H]3CC(C)C4=CC(=O)CC[C@]4(C)C3CC[C@@]12C (some centres not stated)	/	/	/	34.3	.	.	187.2	175.4
O=C1NC(C2CC3C=CC2C3)Nc2ccccc21 (configuration not stated)	/	/	/	63	.	/	+	172
Cc1ccccc1S(=O)(=O)N1C[C@H]2CON(C)[C@H]2C[C@H]1c1cccc(Br)c1	/	/	/	.	.	/	/	/
O=C(NCC1CCCN1S(=O)(=O)c1ccccc1)C(=O)NC1CC1 (configuration not stated)	.	.	.	.	.	.	/	/
O=C(CCS(=O)(=O)c1ccc(Br)cc1)N1CCN(c2ccccc2)CC1	.	.	.	73	.	/	69	62
COc1ccc2c(C)c(CCC(=O)N3C[C@H]4C[C@@H](C3)c3cccc(=O)n3C4)c(=O)oc2c1	.	.	.	68	.	.	118	128
CCC1C2CN(C(C)=O)CC=C2C(C#N)=C(N)C1(C#N)C#N (configuration not stated)	.	.	.	.	.	.	/	/
CN(C(=O)COC(=O)c1ccc(Cl)cc1N)C1CCCCC1	.	.	.	39	.	.	40	32
Cc1noc(C)c1S(=O)(=O)N1CCCC(C(=O)N2CCc3ccccc3C2)C1 (configuration not stated)	.	.	.	.	.	.	/	/
